About 83,000 compounds went through this panel and 20% of them were active in at least one assay; those are over-represented in the sample as a whole.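 Cell lines were cultured in 96-well plates, exposed to a single compound concentration, and assessed for percent growth 48 hours later.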 The source made the active and inactive calls. How the source made its calls: active means growth percent below 10; inactive means the rest.
Columns and labels:
Assay in all cases: NCI-60 one-dose screen, 48 h (100 = growth as untreated, 0 = no growth, -100 = all killed)
Conditions in all cases: 10 µM
DU-145 prostate = tested on: DU-145 prostate
MALME-3M melanoma = tested on: MALME-3M melanoma
MDA-MB-231 breast = tested on: MDA-MB-231 breast
RXF 393 renal = tested on: RXF 393 renal
SF-268 CNS = tested on: SF-268 CNS
SF-295 CNS = tested on: SF-295 CNS
SF-539 CNS = tested on: SF-539 CNS
UACC-257 melanoma = tested on: UACC-257 melanoma
M14 melanoma = tested on: M14 melanoma
HCT-15 colon = tested on: HCT-15 colon
HT29 colon = tested on: HT29 colon
SNB-75 CNS = tested on: SNB-75 CNS
SNB-19 CNS = tested on: SNB-19 CNS
U251 CNS = tested on: U251 CNS
SK-MEL-5 melanoma = tested on: SK-MEL-5 melanoma
SK-MEL-28 melanoma = tested on: SK-MEL-28 melanoma
UACC-62 melanoma = tested on: UACC-62 melanoma
LOX IMVI melanoma = tested on: LOX IMVI melanoma
PC-3 prostate = tested on: PC-3 prostate

Measured: growth

CC(=O)c1ccc(NC(=O)NCn2c(=O)[nH]c3ccccc3c2=O)cc1
inactive: DU-145 prostate 104% | MALME-3M melanoma 93.2% | MDA-MB-231 breast 95.1% | RXF 393 renal 97.4% | SF-268 CNS 128% | SF-295 CNS 92.7% | SF-539 CNS 90.6% | UACC-257 melanoma 98.6% | M14 melanoma 110% | HCT-15 colon 101% | HT29 colon 105% | SNB-75 CNS 99.9% | SNB-19 CNS 90.4% | U251 CNS 86.7% | SK-MEL-5 melanoma 96.8% | SK-MEL-28 melanoma 103%

Cc1ccc(-c2nc3ccc(C(=O)N=Nc4c(O)[nH]c5ccc(Br)cc45)cc3[nH]2)cc1
active: U251 CNS -76% | LOX IMVI melanoma -27.8%
inactive: DU-145 prostate 17.2% | MALME-3M melanoma 90.5% | MDA-MB-231 breast 23% | RXF 393 renal 66.1% | SF-268 CNS 44.3% | SF-295 CNS 93.6% | SF-539 CNS 86.4% | UACC-257 melanoma 99.7% | M14 melanoma 55.8% | HCT-15 colon 96.6% | HT29 colon 47.9% | SNB-75 CNS 107% | SNB-19 CNS 46.1% | SK-MEL-5 melanoma 84.1% | UACC-62 melanoma 98% | SK-MEL-28 melanoma 99.3%

CC1(C)CC[C@]2(C(=O)O)CC[C@]3(C)C(=CC[C@@H]4[C@@]5(C)C/C(=C/c6ccncc6)[C@H](O)C(C)(C)[C@@H]5CC[C@]43C)[C@@H]2C1
inactive: DU-145 prostate 57.9% | MALME-3M melanoma 73.1% | MDA-MB-231 breast 34.1% | RXF 393 renal 24.2% | SF-268 CNS 46.9% | SF-295 CNS 20.1% | SF-539 CNS 27.8% | UACC-257 melanoma 64.3% | M14 melanoma 61.6% | HCT-15 colon 15.7% | HT29 colon 35.3% | SNB-75 CNS 35.5% | SNB-19 CNS 41.8% | U251 CNS 28.9% | PC-3 prostate 28.2% | UACC-62 melanoma 52.6% | LOX IMVI melanoma 28.7% | SK-MEL-28 melanoma 46.3%
active: SK-MEL-5 melanoma -23.2%

O=C(Nc1ccccc1)Nc1nc2ccccc2s1
active: MALME-3M melanoma -10.2%
inactive: DU-145 prostate 104% | MDA-MB-231 breast 79.5% | RXF 393 renal 110% | SF-268 CNS 111% | SF-295 CNS 82.3% | SF-539 CNS 88.6% | UACC-257 melanoma 20.8% | M14 melanoma 78.8% | HCT-15 colon 66.7% | HT29 colon 89.4% | SNB-75 CNS 109% | SNB-19 CNS 89.7% | U251 CNS 95.9% | PC-3 prostate 67.3% | SK-MEL-5 melanoma 61.1% | LOX IMVI melanoma 83.2% | SK-MEL-28 melanoma 41.4%

O=C(COc1ccc(NC(=O)Nc2ccc(Cl)cc2)cc1)N=Nc1c(O)[nH]c2ccc([N+](=O)[O-])cc12
inactive: DU-145 prostate 60.3% | MALME-3M melanoma 12.1% | RXF 393 renal 73.1% | SF-268 CNS 19.5% | SF-295 CNS 87.3% | SF-539 CNS 16.5% | UACC-257 melanoma 74.9% | M14 melanoma 21.2% | HCT-15 colon 94.1% | HT29 colon 34.8% | SNB-75 CNS 29.9% | SNB-19 CNS 19.1% | PC-3 prostate 46.8% | SK-MEL-5 melanoma 63.1% | UACC-62 melanoma 11.3%
active: MDA-MB-231 breast -44.7% | U251 CNS -67.6% | SK-MEL-28 melanoma -4.38%
